Source: the supplement of paper PMC6555819

Tests used:
Assay in all cases: PBM binding z-score (relative to random genomic background probes); higher = stronger binding; sequences stand for … in GC…GCGATTGACAGCGTAGAATGAAGG
[1] = system: FXR:RXRa (NR concentration 270 nM, RXRa partner concentration 90 nM)
In short: (§1)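 Binding buffer was PBS pH 7.4 with 2% milk, 0.02% Triton X-100, 1 mM DTT, 0.2 mg/mL BSA and 0.4 mg/ml salmon testes DNA. In it, ligand-free nuclear receptor dimers were incubated 1 h on custom Agilent 4×180K protein-binding microarrays carrying double-stranded probes. Antibodies against each partner (one per run) detected binding, and z-scores were calculated against random background probes after regression normalization of scanned fluorescence.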

[2] = system: LXRa:RXRa (NR concentration 270 nM, RXRa partner concentration 90 nM)
In short: as §1

[3] = system: LXRa homodimer (NR concentration 270 nM)
In short: as §1

[4] = system: LXRb:RXRa (NR concentration 270 nM, RXRa partner concentration 90 nM)
In short: as §1

[5] = system: LXRb homodimer (NR concentration 270 nM)
In short: as §1

[6] = system: PPARa:RXRa (NR concentration 270 nM, RXRa partner concentration 90 nM)
In short: as §1

[7] = system: PPARg:RXRa (NR concentration 180 nM, RXRa partner concentration 90 nM)
In short: as §1

[8] = system: PPARg:RXRa 270nM:90nM, anti-RXR (NR concentration 270 nM, RXRa partner concentration 90 nM)
In short: as §1

[9] = system: PPARg:RXRa 30nM:10nM, anti-RXR (NR concentration 30 nM, RXRa partner concentration 10 nM)
In short: as §1

[10] = system: PPARg:RXRa 90nM:30nM, anti-RXR (NR concentration 90 nM, RXRa partner concentration 30 nM)
In short: as §1

Row | Sequence | PBM binding z-score [1] | PBM binding z-score [2] | PBM binding z-score [3] | PBM binding z-score [4] | PBM binding z-score [5] | PBM binding z-score [6] | PBM binding z-score [7] | PBM binding z-score [8] | PBM binding z-score [9] | PBM binding z-score [10]
1 | CGAACTGGGTCATCCAGGACAGTGAATACATTGA | 3.3 | 1.9 | 0.0995 | 1.9 | -0.478 | 4.92 | 7.51 | 5.92 | 3.5 | 5.51
2 | GGGACGAGGGCATTCGAGTTGATAGCATGGCGAT | 1.09 | 1.84 | -0.143 | 0.891 | 0.141 | 1.25 | 0.732 | 0.668 | -0.43 | 0.0864
3 | AGAATGAGGTTAAGATCAGGCAAACAGAATACAT | 2.11 | 5.61 | -0.312 | 2.82 | -0.408 | 3.45 | 2.21 | 2.38 | 0.95 | 1.63
4 | CCTGCTAGGTCGATGGTCAGCTAAAGCAGCTCGC | -0.156 | -0.179 | -0.637 | -0.279 | -0.599 | 0.0378 | 0.232 | 1.43 | -0.649 | 0.713
5 | CCAGACAGTTGAAAGGTAACTCAGTCTGGTACGC | 0.192 | 0.408 | -0.24 | 0.365 | -0.0531 | 1.47 | 0.992 | 1.75 | 0.231 | 0.964
6 | ATCTCTATGTAAAGTTCAGTGAAAGATCGATAGA | 0.881 | 1.72 | 1.66 | 1.17 | 0.525 | 1.87 | 2.59 | 3.76 | 2.03 | 3.82
7 | TCTTATAGGTAAAGGTGAAAGTCGAACGATATGA | 1.15 | 1.59 | 0.00548 | 1.58 | 0.488 | 3.27 | 3.38 | 4.4 | 4.42 | 4.81
8 | TCTCGGAGGACACGACAGGTCAGAGCTCGACATC | 1.13 | 1.51 | 0.823 | 0.827 | -0.505 | 1.4 | 0.559 | 1.1 | 2.11 | 1.5
9 | CATACAGGGTCTGCTAGGCCAGAGTAGGGACGGC | -0.237 | -0.31 | -0.443 | -0.834 | -0.599 | -0.452 | 0.152 | -0.899 | -0.808 | -0.386
10 | CGAACGAGGGCATGTGTTGATAGCAAATGCCGAT | 0.387 | 0.273 | -0.286 | 0.11 | -0.807 | 1.05 | 1.15 | 1.14 | 0.0411 | 0.632
11 | CCTACTGGGCCATTAGGTCATTGATATCAACGTT | 1.06 | 0.977 | 0.832 | 1.24 | -0.52 | 2.76 | 3.46 | 3.68 | 1.32 | 3.03
12 | GCGACTGAGGCATCAGCAGGTTACCATAACTTAA | -0.539 | -0.504 | -0.511 | -0.382 | -0.493 | -0.272 | 0.31 | -0.607 | -0.469 | -0.443
